Measured values: PubChem BioAssay (EPA / NIEHS)
Where “and” joins values, the source holds several entries; their conditions need not be identical. Equal values may be shown once. A structure can be active in one record and inactive in another. Calls of active or inactive are those of the source. Rule for the calls: active = hit-call score of the fitted dose curve at least 0.9, where 1 is the maximum; inactive = score below 0.9.

Assays:
[1] = read-out: Interleukin-8 (IL8), CXCL8 (gene 3576); assay: BSK_KF3CT_IL8: BioMAP Diversity Plus: KF3CT Assay for Interleukin-8 (IL8) Biomarker Activity (AID 2284254); conditions: primary human keratinocytes with fibroblasts
Procedure, shortened: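 IL-8 read-out: ELISA, 24 h post-dose, human skin primary co-culture (keratinocytes + foreskin fibroblasts). DMSO = baseline; positive-direction fit.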

[2] = read-out: Macrophage Inflammatory Protein-1 Alpha (MIP1a), CCL3 (gene 6348); assay: BSK_IMphg_MIP1a: BioMAP Diversity Plus: IMphg Assay for Macrophage Inflammatory Protein-1 Alpha (MIP1a) Biomarker Activity (AID 2284255); conditions: primary human endothelial cells with macrophages
Procedure, shortened: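 Co-culture of human venular endothelial cells and macrophages exposed to compounds for 24 h; MIP-1a measured by ELISA relative to DMSO. Cytotoxicity assessed in parallel cultures by sulforhodamine B total-protein staining at 560 nm.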

[3] = read-out: Plasminogen activator inhibitor-1 (PAI1), SERPINE1 (gene 5054); assay: BSK_MyoF_PAI1: BioMAP Diversity Plus: MyoF Assay for Plasminogen activator inhibitor-1 (PAI1) Biomarker Activity (AID 2284256); conditions: primary human lung fibroblasts
Procedure, shortened: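 MyoF lung fibroblasts, human primary; compound 24 h; PAI-1 ELISA; positive-direction fit vs DMSO baseline; parallel SRB total-protein staining for cytotoxicity.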

[4] = read-out: CD69, CD69 (gene 969); assay: BSK_IMphg_CD69: BioMAP Diversity Plus: IMphg Assay for CD69 Biomarker Activity (AID 2284257); conditions: primary human endothelial cells with macrophages
Procedure, shortened: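 Human venular endothelial cells co-cultured with macrophages; CD69 quantified by ELISA 24 h after compound addition. Activity fitted in the positive direction relative to DMSO baseline; cytotoxicity tracked in parallel cultures via SRB total-protein staining.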

[5] = read-out: Eotaxin 3, CCL26 (gene 10344); assay: BSK_BF4T_Eotaxin3: BioMAP Diversity Plus: BF4T Assay for Eotaxin 3 Biomarker Activity (AID 2284258); conditions: primary human bronchial epithelial cells with fibroblasts
Procedure, shortened: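 Co-culture of human bronchial epithelial cells and dermal fibroblasts, exposed to chemicals for 24 h versus DMSO. Eotaxin-3 quantified by ELISA; cytotoxicity checked in parallel cultures by sulforhodamine B total-protein staining.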

[6] = read-out: Monocyte Chemoattractant Protein-1 (MCP1), CCL2 (gene 6347); assay: BSK_BF4T_MCP1: BioMAP Diversity Plus: BF4T Assay for Monocyte Chemoattractant Protein-1 (MCP1) Biomarker Activity (AID 2284259); conditions: primary human bronchial epithelial cells with fibroblasts
Procedure, shortened: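 Co-culture of bronchial epithelial cells and dermal fibroblasts dosed with chemical; MCP-1 measured by ELISA 24 h later. Activity fitted in positive direction versus DMSO; cytotoxicity checked by SRB staining in parallel cultures.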

[7] = read-out: Intercellular Adhesion Molecule 1 (ICAM1), ICAM1 (gene 3383); assay: BSK_BF4T_ICAM1: BioMAP Diversity Plus: BF4T Assay for Intercellular Adhesion Molecule 1 (ICAM1) Biomarker Activity (AID 2284260); conditions: primary human bronchial epithelial cells with fibroblasts
Procedure, shortened: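 Co-culture of human bronchial epithelial cells and dermal fibroblasts exposed 24 h to chemical; cell-surface ICAM-1 quantified by ELISA. Parallel SRB total-protein staining assessed cytotoxicity; activity fitted relative to DMSO.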

[8] = read-out: Interleukin-8 (IL8), CXCL8 (gene 3576); assay: BSK_MyoF_IL8: BioMAP Diversity Plus: MyoF Assay for Interleukin-8 (IL8) Biomarker Activity (AID 2284261); conditions: primary human lung fibroblasts
Protocol: (§1) BSK_MyoF is a cell-based, multiplexed-readout assay that uses lung fibroblasts, […], with measurements taken at 24 hours after chemical dosing in a microplate: 96-well plate.BSK_MyoF_IL8 is an assay component measured in the BSK_MyoF assay. It measures IL-8 antibody related to regulation of gene expression using ELISA technology.Data from the assay component BSK_MyoF_IL8 was analyzed at the endpoint, BSK_MyoF_IL8, in the positive analysis fitting direction relative to DMSO as the negative control and baseline of activity. Using a type of binding reporter, gain or loss-of-signal activity can be used to understand protein changes. […]
(§2) The levels of cell surface (or secreted, indicated by the prefix "s") biomarker endpoints were measured by ELISA. Overt cytotoxicity to cells in confluent adherent cultures (all systems other than the BT system) was assessed by measuring total protein levels using sulforhodamine B (SRB) staining in parallel cultures at the time of biomarker measurements, indicated as SRB endpoints. For proliferation assays for adherent cell types, individual cell types are cultured at sub-confluence and relative cell numbers quantified by SRB staining at time points optimized for each system (48 h: 3C and CASM3C systems; 72 h: BT and HDF3CGF systems; 96 h: SAg system). […] Plates were read after 6 h.

[9] = read-out: CD90, THY1 (gene 7070); assay: BSK_BF4T_CD90: BioMAP Diversity Plus: BF4T Assay for CD90 Biomarker Activity (AID 2284262); conditions: primary human bronchial epithelial cells with fibroblasts
Procedure, shortened: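 Co-culture of human bronchial epithelial cells and dermal fibroblasts, 24 h compound exposure. Cell-surface CD90 measured by ELISA relative to DMSO; parallel SRB total-protein staining for cytotoxicity.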

[10] = read-out: Interleukin-8 (IL8), CXCL8 (gene 3576); assay: BSK_BF4T_IL8: BioMAP Diversity Plus: BF4T Assay for Interleukin-8 (IL8) Biomarker Activity (AID 2284263); conditions: primary human bronchial epithelial cells with fibroblasts
Protocol: as §1, with “BSK_BF4T” for “BSK_MyoF”, “bronchial epithelial cells and dermal” for “lung”, “plate.BSK_BF4T_IL8” for “plate.BSK_MyoF_IL8”, “BSK_BF4T_IL8” for “BSK_MyoF_IL8”, “BSK_BF4T_IL8,” for “BSK_MyoF_IL8,”
as §2

**Q.** How did the outcome [1] turn out when `CCNS(=O)(=O)C(F)(F)C(F)(F)C(F)(F)C(F)(F)C(F)(F)C(F)(F)C(F)(F)C(F)(F)F` was run?
**A.** Its outcome is “inactive”.

**Q.** What about the AC50 [2] of the same molecule?
**A.** The AC50 was 35 µM (active).

**Q.** And the outcome [2]?
**A.** Its outcome is “inactive”.

**Q.** What about the AC50 [3] of the same molecule?
**A.** The AC50 was 58.4 µM (active) and 51.1 µM (active).

**Q.** What about the AC50 [4] of the same molecule?
**A.** The AC50 was 38.4 µM (active) and 39.2 µM (active).

**Q.** And the AC50 [5]?
**A.** Its AC50 is 7.65 µM (active) and 6.97 µM (active).

**Q.** And the AC50 [6]?
**A.** The AC50 was 18.6 µM (active) and 22.6 µM (active).

**Q.** What about the AC50 [7] of the same molecule?
**A.** The AC50 was 30 µM (active) and 25 µM (active).

**Q.** What about the AC50 [8] of the same molecule?
**A.** Its AC50 is 41.5 µM (active) and 45.6 µM (active).

**Q.** And the outcome [9]?
**A.** The outcome was “inactive”.

**Q.** And the outcome [10]?
**A.** Its outcome is “inactive”.
